# ± gives the standard deviation.
# Tested on: RAW-Dual (murine macrophage reporter line)
# Experiment: NF-kB reporter (SEAP) activity fold change vs agonist alone; higher = enhanced NF-kB activity
# Settings: modulator concentration 10 µM; agonist: MPLA […]
# In short: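 In 384-well plates holding 50 000 RAW-Dual murine macrophage reporter cells per well, compound at 10 μM final was pre-incubated for 1 hour at 37 °C, after which a PRR agonist was added overnight. Supernatant SEAP read with QUANTI-Blue at 620 nm absorbance reported NF-κB, and Lucia luciferase read with QUANTI-Luc luminescence reported IRF. Fold change values come from dividing each reporter signal by the mean of agonist-only control wells on the same plate, averaged over replicate plates with propagated errors.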
row,Structure (SMILES),NF-kB reporter
1,Cc1nc(C(=O)NCC(=O)O)c(O)c2ccc(Oc3ccccc3)cc12,0.94 ± 0.053
2,CCN(CCO)CCCC(C)Nc1ccnc2cc(Cl)ccc12.O=S(=O)(O)O (stereo not given),1.44 ± 0.24
3,COc1ccccc1C(=O)Nc1ccc(-c2nc3cc(C)ccc3o2)cc1,1.12 ± 0.11
4,Cc1c(F)cc(C(=O)NC2CC2)cc1-c1ccc(C(=O)NCC(C)(C)C)cn1,1.01 ± 0.071
5,CNC(=O)C(=O)Nc1cc(Cl)ccc1C,0.912 ± 0.08
6,CC(C)(C)C(=O)NCc1cccnc1-c1cccnc1,0.892 ± 0.047
7,O=C(NN=Cc1ccc([N+](=O)[O-])s1)c1ccc(Br)cc1,0.96 ± 0.09
8,Cc1cc(=O)n(CC(=O)N2CCC(c3ccccc3F)S(=O)(=O)CC2)cn1 (stereo not given),0.953 ± 0.09
9,Br.Cc1ccc(Sc2ccccc2N2CCNCC2)c(C)c1,1.78 ± 0.15
10,CCOC(=O)C1=C(C)NC(C)=C(C(=O)OC)C1c1ccc(Cl)cc1 (stereo not given),0.563 ± 0.062
11,O=C(Nc1nc2ccc(Cl)cc2s1)c1ccc(Br)s1,0.924 ± 0.025
12,CC(=O)c1c(C(C)=O)c(C)n(-c2ccccc2N)c1C,1.01 ± 0.1
13,O=Cc1ccc(OCc2cccc([N+](=O)[O-])c2)c(Br)c1,1.09 ± 0.18
14,COc1ccccc1N1CCN(CC(O)COc2cccc3ccccc23)CC1 (stereo not given),0.711 ± 0.04
15,CC(=O)Nc1ccc(CC(=O)N2C3C=CCC2CC3)cc1 (stereo not given),1.04 ± 0.14
16,Cc1occc1C(=O)Nc1ccc([N+](=O)[O-])cc1Cl,0.898 ± 0.026
17,CC(=O)N1CCN(C(=O)Cn2cnc(-c3ccc(C)cc3)cc2=O)CC1,1.06 ± 0.14
18,O=C(Oc1ccc(C=Nc2ccc([N+](=O)[O-])cc2)cc1)c1ccccc1,0.978 ± 0.056
19,NC(=O)NCC(N)C(=O)O (stereo not given),0.969 ± 0.022
20,CCCCc1oc2ccccc2c1C(=O)c1cc(I)c(OCCN(CC)CC)c(I)c1.Cl,1.83 ± 0.34

row,Structure (SMILES),NF-kB reporter
1,CN(C)c1ccc(C=NN2C(=O)c3cccc4cccc(c34)C2=O)cc1,0.964 ± 0.11
2,COC(=O)C1=CN(CC2CCCO2)C=C(C(=O)OC)C1c1ccccc1OC (stereo not given),1.3 ± 0.37
3,CN(C)C1C(O)=C(C(N)=O)C(=O)C2(O)C(O)=C3C(=O)c4c(O)cccc4C(C)(O)C3CC12.Cl (stereo not given),1.01 ± 0.021
4,COc1ccccc1N1CCN(CCCNc2cc(=O)n(C)c(=O)n2C)CC1.Cl,0.954 ± 0.085
5,O=C(CCCCCN1C(=O)c2cccc3cccc(c23)C1=O)NO,4.2 ± 0.32
6,O=C(Nc1cc(C(F)(F)F)cc(C(F)(F)F)c1)c1ccco1,1.02 ± 0.072
7,CO[C@@]1(NC(=O)CSCC#N)C(=O)N2C(C(=O)[O-])=C(CSc3nnnn3C)CS[C@@H]21 [Prestw-700],0.927 ± 0.063
8,Cc1nnc(NC(=O)c2cccc([N+](=O)[O-])c2)s1,0.999 ± 0.038
9,COc1ccc(C2=CC(=Cc3cccc(OC)c3OC)C(=O)O2)c(OC)c1,1.07 ± 0.086
10,Cc1ccc(NC(=O)CN2C(=O)c3ccccc3C2=O)c(C(=O)O)c1,1.05 ± 0.091
11,CCC(C)(C)C(=O)O[C@H]1C[C@@H](C)C=C2C=C[C@H](C)[C@H](CC[C@@H]3C[C@@H](O)CC(=O)O3)[C@H]21,1.82 ± 0.084
12,Cc1ccc(C(=O)NC(=S)Nc2nc(-c3cccc([N+](=O)[O-])c3)cs2)cc1C,0.977 ± 0.036
13,O=C(NCCN1CCOCC1)c1ccc(Cl)cc1,0.953 ± 0.055
14,Cl.O=C1NCC2(CCN(CCc3ccccc3)CC2)O1,0.798 ± 0.082
15,CCCc1nc2ccccc2c(NC(=O)CN2CCOCC2)c1CC.O=C(O)C(=O)O,1.01 ± 0.059
16,CC(C)(C)c1ccc(C(=O)Nc2nc3ccc([N+](=O)[O-])cc3s2)cc1,1 ± 0.035
17,C1N2CN3CN1CN(C2)C3,1.03 ± 0.033
18,O=S(=O)(Nc1ccnc2ccccc12)c1ccccc1,0.936 ± 0.088
19,Cc1cc2c(cc1S(N)(=O)=O)S(=O)(=O)CCC2,0.997 ± 0.022
20,C[C@H](N[C@@H](CCc1ccccc1)C(=O)O)C(=O)N1CCC[C@H]1C(=O)O.O.O,1.03 ± 0.073

# Reference: the supplement of paper PMC10646978
